# Measured potencies and affinities stand elsewhere. Calls of active or inactive are those of the source.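 How the source made its calls: active means Loss of cell signal with fitted half-effect dose at or below twice the top valid tested dose; inconclusive means Poor fit, or flat fit from -70 to -30 percent; inactive means Half-effect above limit, rising signal, or flat within 30 percent.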
# Experiment: HEK293T cell cytotoxicity, dose response, cytotoxicity control for HIV Vif inhibitor project, cherry-picks (AID 652208)
# Settings: HEK293T viability, CellTiter-Glo luminescence, 24 h; series mostly up to 26 µM
row,SMILES,outcome
1,NS(=O)(=O)c1ccc(-c2ccc(/C=C3\SC(=O)NC3=O)o2)cc1,inactive
2,Cc1cc(/C=C2\C(=N)N3C(SCc4ccccc4)=NSC3=NC2=O)c(C)n1Cc1ccccc1,inactive
3,COc1ccccc1C(=O)COC(=O)C1(C)CC1(Cl)Cl (stereo not drawn),inactive
4,Cc1cccc2cc(COC(=O)c3ccco3)c(=O)[nH]c12,inactive
5,CCN1CCN(c2cc(=O)n(-c3cc(Cl)ccc3C)c(=O)[nH]2)CC1,inactive
6,Cc1ccc(-n2nnc3c(=O)n(CC(=O)OCc4ccccc4)cnc32)cc1,inactive
7,CCOC(=O)C1CCCN1C(=O)C1(NC(C)=O)CCCC1 (stereo not drawn),inactive
8,Cc1ccc(NC(=O)/C=C/C(=O)O)c(NC(=O)c2ccccc2)c1,inactive
9,O=C(Nc1ccc2c(c1)nc1n2CCOC1)c1ccccc1,inactive
10,Cc1cccc(N2CCN(C(=O)c3cc4ccccc4oc3=O)CC2)c1C,inactive
11,COc1cc(-c2cnc3c(NC=O)cc(-c4ccccc4Cl)cn23)cc(OC)c1OC,inactive
12,Cc1nc(-c2ccccc2OC(F)(F)F)[nH]c(=O)c1Cl,inactive
13,CCN1c2ccccc2NC2C1C(C(C)=O)C(=O)N2c1ccc(Cl)cc1 (stereo not drawn),inactive
14,NCCCCCC(=O)Nc1ccncc1,inactive
15,CC(OC(=O)c1c[nH]c2ccccc12)C(=O)N1CCCC1 (stereo not drawn),inactive
16,COc1ccc(-c2nc(-c3ccccn3)nc(N3CCN(C)CC3)c2C#N)cc1,inactive
17,O=C(CCCOc1ccc(Br)cc1)NNC(=O)c1ccncc1,inactive
18,Oc1[nH]c(=S)sc1/C=C1\C(c2ccccc2)=Nc2ccccc21,inactive
19,Cc1ccc(Nc2cc(=O)[nH]c(=O)[nH]2)cc1C,inactive

row,SMILES,outcome
1,O=C(c1ccc2c(c1)OCO2)N(CC1CCCO1)C1(C(=O)NC2CCCC2)CCCCC1 (stereo not drawn),inactive
2,COc1ccccc1C1C2=C(COC2=O)Nc2cc3c(cc21)OCO3 (stereo not drawn),inactive
3,COc1ccc(-c2coc3cc(O)ccc3c2=O)cc1,inactive
4,CCCCCCOC(=O)C(C#N)c1nc2ccccc2nc1N1CCOCC1 (stereo not drawn),inactive
5,COc1ccc([C@H]2CC(=O)C=C(c3cc4ccccc4s3)C2)cc1,inactive
6,CCOC(=O)c1c(C)[nH]c(-c2csc(N)n2)c1C,inactive
7,COc1ccc(OC)c(/C=C/c2nc3ccccc3[nH]c2=O)c1,inactive
8,COc1cc(CNCc2ccccc2)c(Br)cc1OC1CCCC1,inactive
9,COc1ccc(NC(=O)c2ccccc2NC(=O)CSc2ccc(C)cc2)cc1,inactive
10,O=C(NCc1ccccn1)c1ccc(Cn2c(=S)[nH]c3ccc(Br)cc3c2=O)cc1,inactive
11,Cc1ccc2c(c1)N(CC(=O)N1CCCCCC1)C(=O)C(C)O2 (stereo not drawn),inactive
12,COCCNCC(=O)Nc1nc(C)cs1,inactive
13,COc1ccc(/C=c2\s/c(=C/C(=O)c3ccc(C)cc3)[nH]c2=O)c(OC)c1,inactive
14,CCCCN1C(=O)/C(=C/C=C2\Oc3ccccc3N2CC)SC1=S,inactive
15,COc1cccc(N2CCN(S(=O)(=O)c3cc4c(cc3C)N(C)CCO4)CC2)c1,inactive
16,C/C=C/c1ccc(OCCNCc2ccccc2)c(OC)c1,inactive
17,CC(C)CN(C(=O)COC(=O)CSc1ccccc1)c1c(N)n(Cc2ccccc2)c(=O)[nH]c1=O,inactive
18,COc1c2occc2c(OC)c2c(=O)cc(C)oc12,inactive
19,NC(=O)c1sc2nc(-c3ccccc3)ccc2c1N,inactive

# — PubChem BioAssay AID652208 (Broad Institute, 2013)
